“And” between values parts separate entries of the source, which are not always exact repeats. Equal entries are not always repeated. Out of some 5,500 compounds screened, about 2,000 (36%) were called active. About 18% were inconclusive and are not listed. This is one part of the list. A number with no mark means an inactive call. No stated cut-off is given here; in the data, active means normalized growth mostly below about 0.91 (no sharp cut-off); inconclusive means no clear call, values can overlap the other calls; inactive means mostly above about 0.92.
Assay: chemical genetic growth profiling, strain panel (AID 1159580);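 further: tested at 20 µM; growth read once vehicle control cultures reached saturation at 30 °C; 1 = growth at the plate median or of vehicle wells; lower values mean less growth of the strain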
Details: S. cerevisiae deletion strains, growth OD

Q: Which results are given for `COc1c(O)cc2oc3cc(O)c(CC=C(C)C)c(O)c3c(=O)c2c1CC=C(C)C`?
A: normalized growth (locus YAL013W, strain DEP1, hits give low values): 0.346 (active); normalized growth (locus YAL021C, strain ccr4, hits give low values): 1; normalized growth (locus YAL026C, strain drs2, hits give low values): 0.982; normalized growth (locus YAL030W, strain snc1, hits give low values): 0.984; normalized growth (locus YBR009C, strain hhf1, hits give low values): 0.983; normalized growth (locus YBR021W, strain FUR4, hits give low values): 0.578 (active); normalized growth (locus YBR023C, strain chs3, hits give low values): 0.923; normalized growth (locus YBR171W, strain sec66, hits give low values): 1.02; normalized growth (locus YBR229C, strain ROT2, hits give low values): 0.913 (active); normalized growth (locus YBR231C, strain swc5, hits give low values): 0.851 (active); normalized growth (locus YBR279W, strain paf1, hits give low values): 0.968; normalized growth (locus YCL011C, strain gbp2, hits give low values): 0.912; normalized growth (locus YCL016C, strain dcc1, hits give low values): 0.957; normalized growth (locus YCL029C, strain bik1, hits give low values): 0.773 (active); normalized growth (locus YCL061C, strain MRC1, hits give low values): 0.991; normalized growth (locus YCL069W, strain vba3, hits give low values): 1.01; normalized growth (locus YCR088W, strain abp1, hits give low values): 1; normalized growth (locus YDL005C, strain med2, hits give low values): 1.05; normalized growth (locus YDL035C, strain GPR1, hits give low values): 0.611 (active); normalized growth (locus YDL040C, strain nat1, hits give low values): 1; normalized growth (locus YDL074C, strain BRE1, hits give low values): 0.242 (active); normalized growth (locus YDL101C, strain DUN1, hits give low values): 0.633 (active); normalized growth (locus YDL185W, strain tfp1, hits give low values): 0.916; normalized growth (locus YDL192W, strain arf1, hits give low values): 0.579 (active); normalized growth (locus YDR001C, strain nth1, hits give low values): 1.01; normalized growth (locus YDR069C, strain doa4, hits give low values): 0.89 (active); normalized growth (locus YDR101C, strain arx1, hits give low values): 0.799 (active); normalized growth (locus YDR137W, strain rgp1, hits give low values): 0.501 (active); normalized growth (locus YDR159W, strain sac3, hits give low values): 0.749 (active); normalized growth (locus YDR162C, strain NBP2, hits give low values): 0.543 (active); normalized growth (locus YDR195W, strain ref2): 0.57 (active); normalized growth (locus YDR297W, strain sur2, hits give low values): 0.923; normalized growth (locus YDR318W, strain mcm21, hits give low values): 0.79 (active); normalized growth (locus YDR334W, strain swr1, hits give low values): 0.999; normalized growth (locus YDR335W, strain msn5, hits give low values): 0.957; normalized growth (locus YDR388W, hits give low values): 0.833 (active); normalized growth (locus YDR392W, strain spt3, hits give low values): 0.673 (active); normalized growth (locus YDR502C, strain sam2, hits give low values): 0.771 (active); normalized growth (locus YEL003W, strain gim4, hits give low values): 0.937; normalized growth (locus YEL037C, strain rad23, hits give low values): 1; normalized growth (locus YEL061C, strain CIN8 (second series), hits give low values): 1.01; normalized growth (locus YEL061C, strain CIN8, hits give low values): 0.68 (active); normalized growth (locus YER015W, strain faa2, hits give low values): 0.901 (active); normalized growth (locus YER016W, strain bim1, hits give low values): 0.969; normalized growth (locus YER110C, hits give low values): 0.952; normalized growth (locus YER111C, strain swi4, hits give low values): 1.02; normalized growth (locus YER155C, strain BEM2 (second series), hits give low values): 0.704 (active); normalized growth (locus YER155C, strain BEM2, hits give low values): 0.388 (active); normalized growth (locus YER167W, strain BCK2, hits give low values): 0.792 (active); normalized growth (locus YFR010W, strain ubp6, hits give low values): 0.978; normalized growth (locus YGL078C, strain dbp3, hits give low values): 0.878 (active); normalized growth (locus YGL086W, strain mad1, hits give low values): 0.681 (active); normalized growth (locus YGL167C, strain pmr1, hits give low values): 1.01; normalized growth (locus YGL173C, strain kem1, hits give low values): 0.979; normalized growth (locus YGL227W, strain vid30, hits give low values): 1; normalized growth (locus YGL240W, strain doc1, hits give low values): 0.887; normalized growth (locus YGL248W, strain PDE1, hits give low values): 0.67 (active); normalized growth (locus YGL253W, strain hxk2, hits give low values): 0.99; normalized growth (locus YGR135W, strain pre9, hits give low values): 0.77 (active); normalized growth (locus YGR252W, strain gcn5, hits give low values): 0.833; normalized growth (locus YHR013C, strain ard1, hits give low values): 0.985; normalized growth (locus YHR027C, strain rpn1, hits give low values): 0.969; normalized growth (locus YHR030C, strain SLT2, hits give low values): 0.538 (active) and 0.687 (active); normalized growth (locus YHR079C, strain IRE1 (second series), hits give low values): 0.918 (active); normalized growth (locus YHR079C, strain IRE1, hits give low values): 0.56 (active); normalized growth (locus YHR094C, strain hxt1, hits give low values): 0.901 (active); normalized growth (locus YHR129C, strain ARP1, hits give low values): 0.545 (active); normalized growth (locus YHR142W, strain chs7, hits give low values): 0.89; normalized growth (locus YHR200W, strain rpn10, hits give low values): 0.78 (active); normalized growth (locus YIL066C, strain RNR3, hits give low values): 0.553 (active); normalized growth (locus YIL073C, strain SPO22, hits give low values): 0.695; normalized growth (locus YIL125W, strain kgd1, hits give low values): 0.744 (active); normalized growth (locus YIR030C, strain dcg1, hits give low values): 0.867 (active); normalized growth (locus YJL092W, strain hpr5, hits give low values): 1; normalized growth (locus YJL095W, strain BCK1, hits give low values): 0.307 (active) and 0.797 (active); normalized growth (locus YJL115W, strain asf1, hits give low values): 1.03; normalized growth (locus YJL129C, strain trk1, hits give low values): 0.774 (active); normalized growth (locus YJL134W, strain LCB3, hits give low values): 0.833 (active); normalized growth (locus YJL154C, strain vps35, hits give low values): 1.04; normalized growth (locus YJL164C, strain tpk1, hits give low values): 0.894 (active); normalized growth (locus YJL166W, strain qcr8, hits give low values): 0.819 (active); normalized growth (locus YJL168C, strain set2, hits give low values): 0.948; normalized growth (locus YJL187C, strain SWE1 (second series), hits give low values): 0.518 (active); normalized growth (locus YJL187C, strain SWE1, hits give low values): 0.936; normalized growth (locus YJR043C, strain POL32, hits give low values): 0.538 (active)

— PubChem BioAssay AID1159580 (chemical genetic matrix, 2015)
